# Measurements from the supplement of paper PMC6555819.
# Experiments:
# Experiment in all cases: PBM binding z-score (relative to random genomic background probes); higher = stronger binding; sequences stand for … in GC…GCGATTGACAGCGTAGAATGAAGG
# [1] = test system: FXR:RXRa (NR concentration 270 nM, RXRa partner concentration 90 nM)
# Method in brief: (§1)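 Scanned fluorescence from custom Agilent 4×180K protein-binding microarrays was regression-normalized. Binding z-scores use random background probes as reference. Ligand-free nuclear receptor dimers were incubated on the arrays for 1 h and detected with antibodies against each partner (one per run).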
# [2] = test system: LXRa:RXRa (NR concentration 270 nM, RXRa partner concentration 90 nM)
# Method in brief: as §1
# [3] = test system: LXRa homodimer (NR concentration 270 nM)
# Method in brief: as §1
# [4] = test system: LXRb:RXRa (NR concentration 270 nM, RXRa partner concentration 90 nM)
# Method in brief: as §1
# [5] = test system: LXRb homodimer (NR concentration 270 nM)
# Method in brief: as §1
# [6] = test system: PPARa:RXRa (NR concentration 270 nM, RXRa partner concentration 90 nM)
# Method in brief: as §1
# [7] = test system: PPARg:RXRa (NR concentration 180 nM, RXRa partner concentration 90 nM)
# Method in brief: as §1
# [8] = test system: PPARg:RXRa 270nM:90nM, anti-RXR (NR concentration 270 nM, RXRa partner concentration 90 nM)
# Method in brief: as §1
# [9] = test system: PPARg:RXRa 30nM:10nM, anti-RXR (NR concentration 30 nM, RXRa partner concentration 10 nM)
# Method in brief: as §1
# [10] = test system: PPARg:RXRa 90nM:30nM, anti-RXR (NR concentration 90 nM, RXRa partner concentration 30 nM)
# Method in brief: as §1
# [11] = test system: PPARg:RXRa DBDmut IVT, anti-RXR (DBD mutation: RXRa K156A/R161A, NR concentration 270 nM, RXRa partner concentration 90 nM)
# Method in brief: as §1
# [12] = test system: PPARg:RXRa IVT, anti-PPARg (NR concentration 270 nM, RXRa partner concentration 90 nM)
# Method in brief: as §1
# [13] = test system: PPARg DBDmut:RXRa IVT, anti-PPARg (DBD mutation: PPARg1 K132A/R137A, NR concentration 270 nM, RXRa partner concentration 90 nM)
# Method in brief: as §1
# [14] = test system: PPARg DBDmut IVT, anti-PPARg (DBD mutation: PPARg1 K132A/R137A, NR concentration 270 nM)
# Method in brief: as §1
# [15] = test system: PPARg homodimer (NR concentration 180 nM)
# Method in brief: as §1
# [16] = test system: PXR:RXRa (NR concentration 270 nM, RXRa partner concentration 90 nM)
# Method in brief: as §1
# [17] = test system: PXR homodimer (NR concentration 270 nM)
# Method in brief: as §1
# [18] = test system: RARa:RXR (NR concentration 270 nM, RXRa partner concentration 90 nM)
# Method in brief: as §1
# [19] = test system: RARa homodimer (NR concentration 270 nM)
# Method in brief: as §1
# [20] = test system: RARb:RXRa (NR concentration 270 nM, RXRa partner concentration 90 nM)
# Method in brief: as §1
Sequence,PBM binding z-score [1],PBM binding z-score [2],PBM binding z-score [3],PBM binding z-score [4],PBM binding z-score [5],PBM binding z-score [6],PBM binding z-score [7],PBM binding z-score [8],PBM binding z-score [9],PBM binding z-score [10],PBM binding z-score [11],PBM binding z-score [12],PBM binding z-score [13],PBM binding z-score [14],PBM binding z-score [15],PBM binding z-score [16],PBM binding z-score [17],PBM binding z-score [18],PBM binding z-score [19],PBM binding z-score [20]
CGAACGAGGGCATGAGTCGATAGCAAATGCCGAT,0.37,0.268,-0.569,-0.0412,-0.951,1.48,1.74,2.28,0.37,1.93,2.97,1.89,-0.75,-0.876,0.211,0.0627,-0.737,0.1,-0.456,1.81
CCTAGTTGGTCAGGAGGTCGCACACCGGATATGA,1.17,0.794,0.375,0.833,0.0283,1.59,1.06,1.73,0.24,1.19,0.576,1.51,-0.0553,-0.0724,1.86,1.24,0.681,1.59,1.17,1.98
CAAACTAGGTCCAAGGTCAAAGTCGAGCCAACCA,3.97,3.48,1.97,3.75,0.508,5.32,9.35,7.68,7.65,8.28,2.64,4.91,0.406,0.226,1.83,3.7,1.57,3.71,1.6,3.51
GATACAGGCTCAGCTAGAGGCCAGAGTATGGAAA,-0.845,-1.13,-0.652,-1.25,-1.62,-1.21,0.137,-0.746,-0.505,-0.667,-1.07,-0.379,-0.391,-1.01,-0.531,-0.951,-0.872,-0.733,-0.86,-0.294
CATCCTAGGTCAGGGCCAGTATAGGAGGAACGTT,2.24,2.03,0.118,1.17,-0.0238,2.75,1.89,2.19,0.615,1.34,3.29,3.82,0.575,-0.518,1.36,0.842,-0.294,1.65,0.477,3.65
TCAGACAGCTGAAGGTAACTCAGGTACGCAGTCG,-0.16,1.22,-0.677,0.336,-0.931,0.454,0.398,1.49,2.91,2.14,1.6,-0.656,-0.951,-0.614,-1.05,0.139,-0.874,0.392,-0.741,-0.0591
